Reference: PubChem BioAssay (EPA / NIEHS)
Results filed as inconclusive are left out. Activity calls are given as the source filed them. How the source made its calls, unless noted: active means hit-call score of the fitted dose curve at least 0.9, where 1 is the maximum; inactive means score below 0.9.

Experiments:
[1] = read-out: Human Leukocyte Antigen - DR isotype (HLADR), HLA-DRA (gene 3122); experiment: BSK_3C_HLADR: BioMAP Diversity Plus: 3C Assay for Human Leukocyte Antigen - DR isotype (HLADR) Biomarker Activity (AID 2283019); details: primary human endothelial cells (HUVEC); actives raise or lower the signal
Method in brief: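 Endothelial cells from human umbilical vein are treated with test chemical; after 24 h, HLA-DR levels are measured by ELISA. Data are fitted in both directions using DMSO as the baseline.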

[2] = read-out: Interleukin-8 (IL8), CXCL8 (gene 3576); experiment: BSK_3C_IL8: BioMAP Diversity Plus: 3C Assay for Interleukin-8 (IL8) Biomarker Activity (AID 2283020); details: primary human endothelial cells (HUVEC); actives raise or lower the signal
Method in brief: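 IL-8 was measured by ELISA in HUVEC cultures 24 h after chemical dosing, with gain or loss of signal fitted relative to DMSO. Parallel SRB total-protein staining tracked overt cytotoxicity.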

[3] = read-out: Monokine induced gamma interferon (MIG), CXCL9 (gene 4283); experiment: BSK_3C_MIG: BioMAP Diversity Plus: 3C Assay for Monokine induced gamma interferon (MIG) Biomarker Activity (AID 2283021); details: primary human endothelial cells (HUVEC); actives raise or lower the signal;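 on AC50: MIG protein level measured by immunoassay in the treated endothelial cultures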
Method in brief: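 ELISA measurement of MIG in human umbilical vein endothelial cells 24 h after treatment. Cytotoxicity tracked by SRB staining in parallel cultures; gain or loss of signal fitted relative to DMSO.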

[4] = target: human Vitamin D Receptor (VDR), VDR (gene 7421) (UniProt P11473); experiment: ATG_VDR_TRANS: Attagene TRANS-FACTORIAL HepG2 Assay for human Vitamin D Receptor (VDR) (AID 2283022; active means hit-call score of the fitted dose curve at least 0.9, where 1 is the maximum)
human Vitamin D Receptor (VDR), VDR (gene 7421), sequence (P11473 whole entry, looked up, the tested form may be a part): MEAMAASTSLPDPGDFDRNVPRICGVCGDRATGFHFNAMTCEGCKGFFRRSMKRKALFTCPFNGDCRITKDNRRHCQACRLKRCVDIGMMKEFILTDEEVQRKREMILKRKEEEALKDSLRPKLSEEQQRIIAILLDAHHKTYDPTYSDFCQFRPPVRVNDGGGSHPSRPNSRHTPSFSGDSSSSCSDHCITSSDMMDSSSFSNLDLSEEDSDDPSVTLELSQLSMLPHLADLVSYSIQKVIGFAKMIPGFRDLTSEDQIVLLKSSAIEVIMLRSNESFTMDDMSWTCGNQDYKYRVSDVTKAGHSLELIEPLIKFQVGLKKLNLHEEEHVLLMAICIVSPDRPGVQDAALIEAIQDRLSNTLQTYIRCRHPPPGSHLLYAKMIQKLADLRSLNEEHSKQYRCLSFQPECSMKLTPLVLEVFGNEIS
Method in brief: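 Fluorescence of labelled reporter cDNA fragments, resolved by capillary electrophoresis, gives mRNA induction after 24 h treatment of HepG2 cells carrying transfected Gal4-fusion reporter units. Activity is fitted in the positive direction with DMSO as baseline.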

[5] = read-out: Matrix Metallopeptidase 1 (MMP1), MMP1 (gene 4312); experiment: BSK_BE3C_MMP1: BioMAP Diversity Plus: BE3C Assay for Matrix Metallopeptidase 1 (MMP1) Biomarker Activity (AID 2283024); details: primary human bronchial epithelial cells; actives raise or lower the signal
Method in brief: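 ELISA measurement of MMP-1 after 24 h compound exposure of primary human bronchial epithelial cells. Changes in either direction fitted relative to DMSO; parallel SRB staining checked overt cytotoxicity.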

[6] = BSK_3C_Vis: BioMAP Diversity Plus: 3C Assay for Morphology Visualization (AID 2283025); details: primary human endothelial cells (HUVEC);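 further: fitted both ways so gain or loss versus DMSO counts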;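 on AC50: light microscopy image of cell morphology used as background control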
Method in brief: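 Light-microscopy visualization of HUVEC cultures at 24 h post-treatment, with DMSO as baseline for bidirectional fitting.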

[7] = BSK_4H_SRB: Viability Assessment in the BioMAP Diversity Plus: 4H Assay (AID 2283027); details: primary human endothelial cells (HUVEC);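 further: cells exposed to compound for 24 h before staining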;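 on AC50: curves fitted both ways versus DMSO so AC50 may be loss or gain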
Method in brief: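 Cytotoxicity read-out in primary human endothelial cells: after 24 h compound exposure, cells were TCA-fixed (10%), stained with 0.1% SRB and absorbance taken at 560 nm. Values fitted in both directions relative to DMSO.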

[8] = BSK_BE3C_SRB: Viability Assessment in the BioMAP Diversity Plus: BE3C Assay (AID 2283028); details: primary human bronchial epithelial cells;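 on AC50: fitted both ways so AC50 may mark signal gain or loss versus DMSO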
Method in brief: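 Overt cytotoxicity was assessed as total protein in confluent human primary bronchial epithelial cultures 24 h after chemical addition, using 0.1% sulforhodamine B staining read at 560 nm.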

[9] = read-out: Urokinase-type plasminogen activator receptor (uPAR), PLAUR (gene 5329); experiment: BSK_4H_uPAR: BioMAP Diversity Plus: 4H Assay for Urokinase-type plasminogen activator receptor (uPAR) Biomarker Activity (AID 2283030); details: primary human endothelial cells (HUVEC); actives raise or lower the signal
Method in brief: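 Chemicals are dosed onto human vascular endothelial primary cells (umbilical vein). After 24 h, uPAR is read by ELISA. Gain or loss of signal is fitted relative to DMSO.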

[10] = read-out: Vascular endothelial growth factor receptor 2 (Homo sapiens) (UniProt P35968); experiment: BSK_4H_VEGFRII: BioMAP Diversity Plus: 4H Assay for Vascular endothelial growth factor receptor 2 (VEGFR2) Biomarker Activity (AID 2283031); details: primary human endothelial cells (HUVEC); actives raise or lower the signal;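 on AC50: cell-surface VEGFR2 protein level quantified by ELISA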
Method in brief: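 VEGFRII levels on human vascular endothelial primary cells were determined by ELISA at 24 hours post-dosing, with gain- or loss-of-signal fitted against DMSO controls.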

[11] = read-out: Human Leukocyte Antigen - DR isotype (HLADR), HLA-DRA (gene 3122); experiment: BSK_BE3C_HLADR: BioMAP Diversity Plus: BE3C Assay for Human Leukocyte Antigen - DR isotype (HLADR) Biomarker Activity (AID 2283032); details: primary human bronchial epithelial cells; actives raise or lower the signal
Method in brief: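 Cell-surface HLA-DR ELISA readout at 24 h after dosing in the BE3C primary human lung bronchial epithelial system; gain or loss of signal against DMSO, with parallel sulforhodamine B staining of total protein for overt cytotoxicity.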

[12] = read-out: Vascular cell adhesion molecule 1 (VCAM1), VCAM1 (gene 7412); experiment: BSK_4H_VCAM1: BioMAP Diversity Plus: 4H Assay for Vascular cell adhesion molecule 1 (VCAM1) Biomarker Activity (AID 2283033); details: primary human endothelial cells (HUVEC); actives raise or lower the signal;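 on outcome: cell-surface VCAM-1 protein measured by ELISA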
Method in brief: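 VCAM-1 ELISA read 24 h after chemical dosing of HUVEC in the BioMAP 4H system, with gain or loss of signal fitted relative to DMSO. Parallel SRB staining (560 nm) checked overt cytotoxicity.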

[13] = read-out: Interferon-gamma inducible Protein 10 (IP10), CXCL10 (gene 3627); experiment: BSK_BE3C_IP10: BioMAP Diversity Plus: BE3C Assay for Interferon-gamma inducible Protein 10 (IP10) Biomarker Activity (AID 2283034); details: primary human bronchial epithelial cells; actives raise or lower the signal
Method in brief: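 IP-10 quantified by ELISA in human primary bronchial epithelial cell cultures at 24 hours post-dosing. Gain or loss of signal fitted relative to DMSO; parallel SRB staining assessed overt cytotoxicity.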

[14] = read-out: Monokine induced gamma interferon (MIG), CXCL9 (gene 4283); experiment: BSK_BE3C_MIG: BioMAP Diversity Plus: BE3C Assay for Monokine induced gamma interferon (MIG) Biomarker Activity (AID 2283035); details: primary human bronchial epithelial cells; actives raise or lower the signal;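 on outcome: MIG protein measured by ELISA in BE3C cultures after 24 h of dosing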
Method in brief: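 ELISA quantified MIG after 24 h exposure of primary bronchial epithelial cultures, analysed in both directions relative to DMSO. Cytotoxicity tracked in parallel cultures by sulforhodamine B staining.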

[15] = read-out: Transforming growth factor beta 1 (TGFb1), TGFB1 (gene 7040); experiment: BSK_BE3C_TGFb1: BioMAP Diversity Plus: BE3C Assay for Transforming growth factor beta 1 (TGFb1) Biomarker Activity (AID 2283036;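 on outcome: TGF-b1 protein level measured by ELISA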); details: primary human bronchial epithelial cells; actives raise or lower the signal
Method in brief: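 ELISA readout of TGF-b1 from human lung bronchial epithelial primary cells, taken 24 h post-treatment. Gain or loss of signal fitted relative to DMSO baseline, with parallel SRB staining for overt cytotoxicity.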

[16] = read-out: Plasminogen activator inhibitor-1 (PAI1), SERPINE1 (gene 5054); experiment: BSK_BE3C_PAI1: BioMAP Diversity Plus: BE3C Assay for Plasminogen activator inhibitor-1 (PAI1) Biomarker Activity (AID 2283037); details: primary human bronchial epithelial cells; actives raise or lower the signal
Method in brief: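 PAI-1 was measured by ELISA in human primary bronchial epithelial cultures 24 h after chemical dosing, with cytotoxicity checked by SRB total-protein staining in parallel cultures. Activity was fitted in both directions relative to DMSO.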

[17] = read-out: urokinase plasminogen activator (uPA), PLAU (gene 5328); experiment: BSK_BE3C_uPA: BioMAP Diversity Plus: BE3C Assay for urokinase plasminogen activator (uPA) Biomarker Activity (AID 2283038); details: primary human bronchial epithelial cells; actives raise or lower the signal;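 on outcome: uPA protein level quantified by ELISA in cell cultures; uPA read one day after compound addition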
Method in brief: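 Measured by ELISA: uPA from human primary bronchial epithelial cells 24 h after chemical treatment. Values derive from bidirectional curve fitting with DMSO serving as negative control. Total protein by SRB staining in parallel wells flagged overt cytotoxicity.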

[18] = BSK_3C_SRB: Viability Assessment in the BioMAP Diversity Plus: 3C Assay (AID 2283023); details: primary human endothelial cells (HUVEC);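 further: fitted both ways against DMSO so a hit may be signal rise or drop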
Method in brief: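 Cells were dosed with chemical, cultured 24 h, fixed with 10% TCA, stained with 0.1% SRB and read at 560 nm. Human umbilical vein endothelium was used; DMSO served as negative control and baseline.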

[19] = read-out: Thrombomodulin, THBD (gene 7056); experiment: BSK_3C_Thrombomodulin: BioMAP Diversity Plus: 3C Assay for Thrombomodulin Biomarker Activity (AID 2283029); details: primary human endothelial cells (HUVEC); actives raise or lower the signal
Method in brief: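 ELISA measurement of thrombomodulin on HUVEC surface 24 h after chemical dosing; activity fitted in both directions relative to DMSO vehicle.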

[20] = read-out: Pselectin, SELP (gene 6403); experiment: BSK_4H_Pselectin: BioMAP Diversity Plus: 4H Assay for Pselectin Biomarker Activity (AID 2283026); details: primary human endothelial cells (HUVEC); actives raise or lower the signal
Method in brief: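 ELISA of surface P-selectin on HUVEC, 24 h after dosing, with parallel SRB staining (0.1% after 10% TCA fixation, 560 nm) for overt cytotoxicity. Activity fitted in both directions relative to DMSO.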

SMILES: C=CC(=O)OCC(CC)(COC(=O)C=C)COC(=O)C=C
- AC50 [1]: 1.38 µM (active)
- AC50 [2]: 3.18 µM (active)
- AC50 [3]: 3.68 µM (active)
- outcome [4]: inactive
- AC50 [5]: 11.4 µM (active)
- AC50 [6]: 2.98 µM (active)
- AC50 [7]: 4.07 µM (active)
- AC50 [8]: 20 µM (active)
- AC50 [9]: 4.07 µM (active)
- AC50 [10]: 5.14 µM (active)
- AC50 [11]: 3.18 µM (active)
- AC50 [12]: 2.45 µM (active)
- AC50 [13]: 4.45 µM (active)
- AC50 [14]: 9.44 µM (active)
- AC50 [15]: 6.86 µM (active)
- AC50 [16]: 10.5 µM (active)
- AC50 [17]: 4.96 µM (active)

SMILES: OCC(F)(F)OC(F)(F)C(F)(F)OC(F)(F)CO
- outcome [1]: inactive
- outcome [2]: inactive
- outcome [3]: inactive
- outcome [4]: inactive
- outcome [18]: inactive
- outcome [5]: inactive
- outcome [7]: inactive
- outcome [8]: inactive
- outcome [9]: inactive
- outcome [10]: inactive
- outcome [11]: inactive
- outcome [12]: inactive
- outcome [13]: inactive
- outcome [14]: inactive
- outcome [16]: inactive
- outcome [17]: inactive

SMILES: ClC(Cl)=C(c1ccc(Cl)cc1)c1ccccc1Cl
- AC50 [1]: 10.4 µM (active)
- AC50 [2]: 11.8 µM (active)
- AC50 [3]: 29.2 µM (active)
- outcome [4]: inactive
- AC50 [18]: 7.99 µM (active)
- outcome [5]: inactive
- AC50 [6]: 14.4 µM (active)
- AC50 [7]: 12.6 µM (active)
- outcome [19]: inactive
- AC50 [9]: 11.7 µM (active)
- AC50 [10]: 5.35 µM (active)
- AC50 [11]: 20 µM (active)
- AC50 [12]: 11.8 µM (active)
- AC50 [13]: 10.7 µM (active)
- AC50 [14]: 26.4 µM (active)
- outcome [15]: inactive
- AC50 [16]: 10.3 µM (active)
- AC50 [17]: 20 µM (active)

SMILES: CCN(CC)c1ccccc1
- outcome [1]: inactive
- outcome [2]: inactive
- outcome [3]: inactive
- outcome [4]: inactive
- outcome [5]: inactive
- outcome [6]: inactive
- outcome [20]: inactive
- outcome [7]: inactive
- outcome [19]: inactive
- outcome [9]: inactive
- outcome [10]: inactive
- outcome [11]: inactive
- outcome [12]: inactive
- outcome [13]: inactive
- outcome [14]: inactive
- outcome [15]: inactive
- outcome [16]: inactive
- outcome [17]: inactive

SMILES: N#Cc1c(-c2ccc(Cl)cc2)[nH]c(C(F)(F)F)c1Br
- AC50 [1]: 0.324 µM (active)
- AC50 [2]: 0.0221 µM (active)
- outcome [3]: inactive
- outcome [4]: inactive
- AC50 [18]: 1.61 µM (active)
- AC50 [6]: 7.8 µM (active)
- AC50 [20]: 0.117 µM (active)
- AC50 [7]: 0.0374 µM (active)
- outcome [8]: inactive
- AC50 [19]: 5.07 µM (active)
- AC50 [9]: 0.13 µM (active)
- AC50 [10]: 0.016 µM (active)
- AC50 [11]: 4.08 µM (active)
- AC50 [12]: 1.69 µM (active)
- AC50 [13]: 4.45 µM (active)
- AC50 [14]: 25.4 µM (active)
- AC50 [15]: 0.0307 µM (active)
- outcome [16]: inactive
- outcome [17]: inactive

SMILES: CC(O)C(F)(F)C(F)(F)F (centres undefined)
- outcome [1]: inactive
- outcome [2]: inactive
- outcome [3]: inactive
- outcome [4]: inactive
- outcome [5]: inactive
- outcome [20]: inactive
- outcome [7]: inactive
- outcome [19]: inactive
- outcome [9]: inactive
- outcome [10]: inactive
- outcome [11]: inactive
- outcome [12]: inactive
- outcome [13]: inactive
- outcome [14]: inactive
- outcome [16]: inactive
- outcome [17]: inactive

SMILES: CCOP(=S)(OCC)SCSCC
- outcome [1]: inactive
- outcome [2]: inactive
- outcome [3]: inactive
- outcome [4]: inactive
- outcome [18]: inactive
- outcome [5]: inactive
- outcome [6]: inactive
- outcome [20]: inactive
- outcome [7]: inactive
- outcome [8]: inactive
- outcome [19]: inactive
- outcome [9]: inactive
- outcome [10]: inactive
- outcome [11]: inactive
- outcome [12]: inactive
- outcome [13]: inactive
- outcome [14]: inactive
- outcome [15]: inactive
- outcome [16]: inactive
- outcome [17]: inactive
